Only some compounds are listed: those with a hit (about 7.4% of all), similar ones and a draw of the others.
NPC1 promoter act: qHTS Assay for NPC1 Promoter Activators | Huh7 NPC1 promoter luciferase reporter, 24 h | Potency, µM (doses to about 9.22 µM), hits mostly activators | 320,000 compounds, 2.4% hits; further: nearly all actives have a fitted effect of over 60% in size
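Stable NPC1-promoter luciferase Huh7 line; cpd (DMSO) 24 h, 37 °C, 5% CO2; Amplite luciferase reagent 10 min RT; luminescence readout. qHTS format.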
FLuc counter: qHTS profiling assay for firefly luciferase inhibitor/activator using purifed enzyme and Km concentrations of substrates (counterscreen for miR-21 project) | 360,000 compounds, 6.9% hits | Potency, µM (series often up to 57.5 µM), hits mostly inhibitors | Luciferin 4-monooxygenase (Photinus pyralis), P08659 | purified FLuc, Km substrates, luminescence inhibition | AID 588342, 2011; further: nearly all actives have a fitted effect of over 55% in size
Target sequence (P08659 whole entry, looked up): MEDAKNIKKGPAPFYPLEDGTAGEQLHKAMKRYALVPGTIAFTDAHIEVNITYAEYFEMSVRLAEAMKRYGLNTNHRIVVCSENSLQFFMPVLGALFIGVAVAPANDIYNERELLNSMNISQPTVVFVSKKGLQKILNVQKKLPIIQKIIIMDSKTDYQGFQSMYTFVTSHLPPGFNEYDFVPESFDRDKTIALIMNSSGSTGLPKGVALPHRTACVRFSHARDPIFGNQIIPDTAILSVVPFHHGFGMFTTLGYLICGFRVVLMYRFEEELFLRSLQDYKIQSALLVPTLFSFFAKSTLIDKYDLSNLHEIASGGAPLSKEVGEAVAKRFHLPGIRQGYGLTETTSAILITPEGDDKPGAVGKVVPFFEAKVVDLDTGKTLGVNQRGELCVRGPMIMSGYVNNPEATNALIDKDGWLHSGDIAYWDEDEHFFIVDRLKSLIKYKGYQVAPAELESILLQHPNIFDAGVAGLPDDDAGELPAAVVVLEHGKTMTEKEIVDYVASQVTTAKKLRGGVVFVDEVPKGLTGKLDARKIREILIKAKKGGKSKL
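Purified P. pyralis luciferase, 10 nM final, with Km-level 10 uM D-luciferin and 10 uM ATP in 50 mM Tris acetate pH 7.5, 10 mM Mg acetate, 0.01% Tween-20, 0.05% BSA; 6-point qHTS titration about 60 µM downward; luminescence read.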
SMN2 splice up: qHTS Assay for Enhancers of SMN2 Splice Variant Expression. HEK293 SMN2-luciferase splicing reporter, luminescence, 30-36 h. Potency, µM (highest dose often 46.1 µM), actives largely listed as activators. 210,000 compounds, 2.8% hits. AID 1458, 2008; further: nearly all actives have a fitted effect of over 55% in size
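HEK293 cells carry an SMN2 minigene-luciferase reporter in which exon 7 inclusion puts luciferase in frame. Cells were seeded at 2000 cells/well, attached for 10-12 hours, then exposed to compounds for 30-36 hours at 37C before ONE-Glo luminescence.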
ELG1 genotoxic: qHTS screen for small molecules that induce genotoxicity in human embryonic kidney (HEK293T) cells expressing luciferase-tagged ELG1; Potency, µM (doses to about 46 µM), actives largely listed as activators; HEK293T ELG1-luciferase reporter, luminescence, 16 h; AID 504466, 2011; 330,000 compounds, 1.3% hits; further: nearly all actives have a fitted effect of over 60% in size
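Genotoxicity was scored as increased ELG1-luciferase reporter signal, measured by ONE-Glo luminescence (30 min, room temperature). Compound or vehicle exposure of the HEK293T reporter cells lasted 16 hr at 37°C.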
Rab9 promoter act: qHTS Assay for Rab9 Promoter Activators; Huh7 Rab9 promoter-luciferase reporter, luminescence, 24 h; Potency, µM (series often up to 9.22 µM), most hits filed as activators; 320,000 compounds, 2.8% hits; AID 485297, 2010; further: nearly all actives have a fitted effect of over 60% in size
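Rab9 promoter-driven luciferase in stably transfected Huh7 cells; 1500 cells/well rested 2 h, exposed to compound in DMSO for 24 h at 37 °C, 5% CO2. Luminescence read 10 min after adding luciferase reagent at ambient temperature.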
p53 reactivation: qHTS assay for re-activators of p53 using a Luc reporter; H1299 p53-A138V BP100-luciferase reporter, luminescence, 24 h; Potency, µM (highest dose often 92.2 µM), usual class: activators; 320,000 compounds, 0.063% hits; AID 504706, 2011; further: nearly all actives have a fitted effect of over 45% in size
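H1299 (p53-null), stable ts p53-A138V + BP100-Luc; 1000 cells/well, Opti-MEM/10% FBS; cpd 4 pt, 1:5; 24 h, 37 deg C, 5% CO2; detection reagent 10 min RT; luminescence.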
Numbers stand for hits; [ ] = another dose, or the depositor's remark. The call rests on the fitted dose curve; in most records, active means well fitted curve in the direction sought with a large enough effect; inconclusive means small, poorly fitted or top-dose-only effect, or another doubt; inactive means no such curve, though single readings can be large; an effect the other way counts as inactive or inconclusive.

COc1cccc(/C=C/c2nc(C#N)c(NC3CCCCC3)o2)c1 was read as FLuc counter inconclusive and SMN2 splice up inactive.
For COCCn1c(C(=O)N2CCCC2)cc2c1C[C@H]1CN(C(=O)c3ccccc3)[C@@](Cc3ccc(OC)cc3)(C(=O)OC)[C@@H]21 the results were SMN2 splice up inactive.
Screening CCOC(=O)N1CCc2c(sc(NC(=O)C3=COCCO3)c2C(N)=O)C1 returned NPC1 promoter act inactive, FLuc counter 11µM, ELG1 genotoxic inactive, Rab9 promoter act inactive and p53 reactivation inconclusive.
O=C(O)C(=O)/C(=C\c1cccc(Cl)c1)c1ccc2ccccc2n1 was read as NPC1 promoter act inactive, FLuc counter inconclusive, SMN2 splice up 11µM, ELG1 genotoxic inconclusive, Rab9 promoter act inactive and p53 reactivation inactive.
For CCCCCCc1ccc(-c2ncc(N)cn2)cc1 the results were NPC1 promoter act inactive, FLuc counter 12µM, SMN2 splice up 11µM, ELG1 genotoxic inconclusive, Rab9 promoter act inconclusive and p53 reactivation inactive.
Screening O=C(Oc1ccc2ccc(O)cc2c1)c1ccccc1Cl returned NPC1 promoter act inactive, FLuc counter 2.39µM, ELG1 genotoxic inconclusive, Rab9 promoter act inactive and p53 reactivation inconclusive.
`COc1ccc(NC(=O)COc2ccc(C)nc2[N+](=O)[O-])cc1S(N)(=O)=O` gave NPC1 promoter act inactive, FLuc counter inactive, ELG1 genotoxic inactive, Rab9 promoter act inactive and p53 reactivation inactive.
Screening CCN(CC)c1ccc(/C=N/NC(=O)C2CC2)cc1 returned NPC1 promoter act inactive, FLuc counter 15µM, ELG1 genotoxic inconclusive, Rab9 promoter act inconclusive and p53 reactivation inactive.
For Cn1c(=O)cc(OCC(=O)N2CCN(c3ccc(F)cc3)CC2)c2ccccc21 the results were FLuc counter inactive and SMN2 splice up inactive.
Oc1ccccc1C1=Nc2nc3ccccc3n2C(c2ccccc2)C1 (stereo not given) was read as NPC1 promoter act inactive, FLuc counter 10.7µM, SMN2 splice up inactive, ELG1 genotoxic inconclusive, Rab9 promoter act inactive and p53 reactivation inconclusive.
`CCOc1cc(/C=N/Nc2ccc(C(=O)O)cc2)ccc1OC(=O)c1ccccc1C` gave NPC1 promoter act 1.4µM, FLuc counter inconclusive, ELG1 genotoxic inactive, Rab9 promoter act 4µM and p53 reactivation inactive.
For CCC(=O)Nc1nnc(-c2cccs2)s1 the results were NPC1 promoter act inactive, FLuc counter inactive, SMN2 splice up inactive, ELG1 genotoxic inconclusive, Rab9 promoter act inconclusive and p53 reactivation inactive.
N=C(N)N was read as SMN2 splice up inactive.
`O=C(/C=C/c1ccccc1[N+](=O)[O-])Nc1ccccc1` gave NPC1 promoter act 2µM, FLuc counter 6µM, SMN2 splice up 14µM, ELG1 genotoxic inconclusive, Rab9 promoter act 0.71µM and p53 reactivation inactive.
For CN(C)c1ccc(C(=S)Nc2ccccc2)cc1 the results were NPC1 promoter act 2.8µM, FLuc counter 1.5µM, SMN2 splice up inactive, ELG1 genotoxic inconclusive, Rab9 promoter act 1µM and p53 reactivation inconclusive.
For COC(=O)N1[C@H](C)C=C[C@]1(Cc1ccccc1)C(=O)NCc1ccc(C)o1 the results were SMN2 splice up inactive.
`Cc1cc(=O)oc(C)c1C(=O)OCC(=O)c1ccc(Cl)cc1` gave NPC1 promoter act inactive, FLuc counter 12µM, SMN2 splice up inactive, ELG1 genotoxic inactive, Rab9 promoter act inactive and p53 reactivation inactive.
`COc1ccc(Br)cc1/C=N/NC(=O)C[n+]1ccccc1` gave NPC1 promoter act inactive, FLuc counter inactive, ELG1 genotoxic inactive, Rab9 promoter act inactive and p53 reactivation inactive.
